Laboratory results taken from PubChem BioAssay (NCI).
Compounds without any hit were thinned out: in the full panel of roughly 79,000, 15% have a hit. Rule as the data show it: active = growth inhibition above about 70%; inactive = the rest.

How the values were obtained:
[1] = NCI Yeast Anticancer Drug Screen. Data for the rad50 strain (AID 155);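 also: 0% = growth of vehicle-only cultures of the same strain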; conditions: S. cerevisiae rad50 strain growth inhibition; at 50.0 µM; active compounds read high
How it was run: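 Readout: growth inhibition relative to vehicle-treated cultures. Compound exposure was carried out in a genetically defined yeast strain deficient in DNA damage repair.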

[2] = NCI Yeast Anticancer Drug Screen. Data for the mec2-1 strain (AID 157); conditions: S. cerevisiae mec2-1 strain, at 50.0 µM, active compounds read high
How it was run: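 Growth inhibition is read against vehicle-treated controls after compound exposure of the mec2-1 yeast strain, which is defective in DNA damage repair or cell cycle control.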

[3] = NCI Yeast Anticancer Drug Screen. Data for the sgs1 mgt1 strain (AID 161);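 also: 0% = growth of cultures given vehicle only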; conditions: S. cerevisiae sgs1 mgt1 strain, at 50.0 µM, active compounds read high
How it was run: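 Percent growth inhibition was derived by comparing compound-exposed mutant yeast with vehicle-exposed cultures. The strain carries alterations in DNA damage repair.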

[4] = NCI Yeast Anticancer Drug Screen. Data for the cln2 rad14 strain (AID 165);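 also: 0% = growth equal to vehicle treated cultures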; conditions: S. cerevisiae cln2 rad14 strain, at 50.0 µM, active compounds read high
How it was run: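 Growth inhibition, relative to vehicle-treated controls, is the read-out. The test organism is a yeast strain with defined genetic alterations, cln2 rad14.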

[5] = NCI Yeast Anticancer Drug Screen. Data for the bub3 strain (AID 167); conditions: S. cerevisiae bub3 mutant strain, at 50.0 µM, active compounds read high
How it was run: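 Readout: yeast growth inhibition, expressed relative to vehicle-only wells. The test organism is a mutant strain from a panel with lesions in DNA repair or checkpoint genes.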

[6] = NCI Yeast Anticancer Drug Screen. Data for the mlh1 rad18 strain (AID 175); conditions: S. cerevisiae mlh1 rad18 strain growth inhibition; at 50.0 µM; active compounds read high
How it was run: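 Cells of a genetically altered yeast strain, deficient in DNA damage repair, were treated with compound. Their growth was then compared with that of vehicle-treated cultures to give inhibition.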

Measured: growth inhibition

CCN(CC)C1CCCCC1
inactive: [1] 19.8% | [2] 16.1% | [3] -0.9% | [4] -35.7% | [5] -0.9% | [6] 11.2%

O=S(=O)(O)C1CCC(O)C2[N-]CCCC21.O=S(=O)(O)C1CCC(O)C2[N-]CCCC21.[Ni+2] (stereo not drawn)
inactive: [1] 50.8% | [2] -4.3% | [3] 27.9% | [4] -13.4% | [5] 8.4% | [6] 23.9%

CN(C)[C@@H]1C(=O)C(C(N)=O)=C(O)[C@@]2(O)C(=O)C3=C(O)c4c(O)ccc(Cl)c4[C@@](C)(O)[C@H]3C[C@@H]12
inactive: [1] -16.9% | [2] 1.1% | [3] 13.2% | [4] -6.6% | [5] -8.8% | [6] -4.1%
